Data from PubChem BioAssay (EPA / NIEHS).
Records with an inconclusive call do not appear. The source made the active and inactive calls. How the source made its calls, unless noted: active means hit-call score of the fitted dose curve at least 0.9, where 1 is the maximum; inactive means score below 0.9.

Columns and labels:
[1] = ATG_NFI_CIS: Attagene CIS-FACTORIAL HepG2 Assay for human Nuclear Factor I (NFI) (AID 2282989); conditions: HepG2 cis-regulatory reporter, NFI response element transcription; actives raise or lower the signal
Method in brief: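 HepG2 cells transiently transfected with cis-element-driven multiplexed reporter transcription units, dosed for 24 h. Reporter mRNA quantified by RT-PCR, fluorescent labelling, HpaI digestion and capillary electrophoresis; bidirectional fit versus DMSO baseline.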

[2] = molecular target: Myc proto-oncogene protein (Homo sapiens) (UniProt P01106); test: ATG_Myc_CIS: Attagene CIS-FACTORIAL HepG2 Assay for human Myelocytomatosis (Myc) Proto-Oncogene Transcription Factor (AID 2282990); conditions: HepG2, Attagene cis-reporter transcription factor activity; actives raise or lower the signal
Method in brief: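 Multiplexed cis-reporter transcription in HepG2 cells after 24 h chemical treatment. Reporter mRNA measured by RT-PCR and capillary electrophoresis fluorescence; activity fitted bidirectionally against DMSO control.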

[3] = ATG_NRF2_ARE_CIS: Attagene CIS-FACTORIAL HepG2 Assay for human Nuclear Factor Erythroid 2 Related Factor 2 (NFR2) response to Antioxidant Response Elements (ARE) (AID 2282992); conditions: HepG2 Attagene ARE/NRF2 reporter, transcription factor activity; actives raise or lower the signal
Method in brief: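 Endogenous transcription factor activity read out as reporter transcript levels (RT-PCR plus capillary electrophoresis, fluorescence) in transiently transfected HepG2 cells. Measured at 24 h after dosing; gain or loss of signal fitted versus DMSO.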

[4] = ATG_Oct_MLP_CIS: Attagene CIS-FACTORIAL HepG2 Assay for human Octamer-Binding Transcription Factor (Oct) (AID 2282993); conditions: HepG2 Attagene cis-factorial Oct reporter, mRNA; actives raise or lower the signal
Method in brief: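 HepG2 cells transiently transfected with cis-promoter-driven multiplexed reporter transcription units, dosed for 24 h. Reporter mRNA quantified by RT-PCR, fluorescent labelling, HpaI digestion and capillary electrophoresis; bidirectional fits versus DMSO baseline.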

[5] = molecular target: Cellular tumor antigen p53 (Homo sapiens) (UniProt P04637); test: ATG_p53_CIS: Attagene CIS-FACTORIAL HepG2 Assay for human p53 Transcription Factor (AID 2282994); conditions: HepG2 p53 cis-element reporter, Attagene mRNA; actives raise or lower the signal
Method in brief: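 Endogenous p53 activity read in transiently transfected HepG2 from a cis-element-driven reporter transcript after 24 h exposure. RNA reverse-transcribed, PCR-amplified, fluorescently labelled and sized by capillary electrophoresis; gain or loss fitted against DMSO baseline.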

[6] = molecular target: human Peroxisome Proliferator-activated Receptor alpha (PPARa), PPARA (gene 5465) (UniProt Q07869); test: ATG_PPARa_TRANS: Attagene TRANS-FACTORIAL HepG2 Assay for human Peroxisome Proliferator-activated Receptor alpha (PPARa) (AID 2283001; active means hit-call score of the fitted dose curve at least 0.9, where 1 is the maximum)
Method in brief: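 Exposure: 24 h, transiently transfected HepG2 cells. Endpoint: GAL4-UAS reporter mRNA, RT-PCR with capillary electrophoresis fluorescence. Baseline: DMSO; increases fitted.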

[7] = molecular target: human Peroxisome Proliferator-activated Receptor delta (PPARd), PPARD (gene 5467) (UniProt Q03181); test: ATG_PPARd_TRANS: Attagene TRANS-FACTORIAL HepG2 Assay for human Peroxisome Proliferator-activated Receptor delta (PPARd) (AID 2283002; active means hit-call score of the fitted dose curve at least 0.9, where 1 is the maximum)
Method in brief: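 Multiplexed trans-activation format: HepG2 liver cells expressing exogenous NR-Gal4 chimeras and GAL4-UAS reporters were exposed for 24 h. Reporter mRNA was detected by RT-PCR with capillary electrophoresis fluorescence; activity fitted as gain of signal relative to DMSO.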

[8] = molecular target: Peroxisome proliferator-activated receptor gamma (Homo sapiens) (UniProt P37231); test: ATG_PPARg_TRANS: Attagene TRANS-FACTORIAL HepG2 Assay for human Peroxisome Proliferator-activated Receptor-gamma (PPARg) (AID 2283007; active means hit-call score of the fitted dose curve at least 0.9, where 1 is the maximum)
Method in brief: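 Liver-derived HepG2 cells expressing an exogenous NR-Gal4 chimera alongside GAL4-UAS reporter genes; 24 h exposure. Fluorescence of reporter RT-PCR products, separated by capillary electrophoresis, gives mRNA induction relative to DMSO.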

[9] = BSK_3C_TissueFactor: BioMAP Diversity Plus: 3C Assay for Tissue Factor Biomarker Activity (AID 2282997); conditions: BioMAP 3C HUVEC, tissue factor biomarker readout; actives raise or lower the signal
Method in brief: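 Tissue factor on primary human umbilical vein endothelium was read by ELISA 24 h after dosing, gain or loss relative to DMSO. Cytotoxicity ran alongside via SRB (0.1%, TCA-fixed, 560 nm).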

[10] = BSK_3C_uPAR: BioMAP Diversity Plus: 3C Assay for Urokinase-type plasminogen activator receptor (uPAR) Biomarker Activity (AID 2282998); conditions: BioMAP 3C HUVEC, uPAR biomarker ELISA; actives raise or lower the signal
Method in brief: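 Human umbilical vein endothelial primary cells were exposed to test chemical for 24 h. Cell-surface uPAR was then quantified by ELISA, and responses were fitted bidirectionally against DMSO as negative control and baseline.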

[11] = BSK_3C_VCAM1: BioMAP Diversity Plus: 3C Assay for Vascular cell adhesion molecule 1 (VCAM1) Biomarker Activity (AID 2282999); conditions: BioMAP 3C HUVEC, VCAM1 ELISA, cytokine-stimulated; actives raise or lower the signal
Method in brief: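 Vascular primary endothelium (human umbilical vein) was exposed to chemicals and assayed 24 h later. VCAM-1 levels came from ELISA, with DMSO serving as baseline for bidirectional fitting.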

[12] = BSK_4H_Eotaxin3: BioMAP Diversity Plus: 4H Assay for Eotaxin 3 Biomarker Activity (AID 2283000); conditions: primary human endothelial cells (HUVEC); actives raise or lower the signal;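 further: CCL26 protein level quantified by ELISA in parallel with SRB cytotoxicity check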
Method in brief: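 Human umbilical vein endothelial cells (BSK_4H system) dosed with test chemical; Eotaxin-3 (CCL26) measured by ELISA 24 h after dosing. Bidirectional curve fitting relative to DMSO negative control as baseline.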

[13] = read-out: Intercellular Adhesion Molecule 1 (ICAM1), ICAM1 (gene 3383); test: BSK_3C_ICAM1: BioMAP Diversity Plus: 3C Assay for Intercellular Adhesion Molecule 1 (ICAM1) Biomarker Activity (AID 2283003); conditions: primary human endothelial cells (HUVEC); actives raise or lower the signal
Method in brief: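 Using DMSO as baseline, bidirectional curve fitting was applied to ICAM-1 ELISA signals from HUVEC in the 3C system, measured 24 h after compound addition.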

[14] = molecular target: Nuclear receptor subfamily 1 group I member 2 (Homo sapiens) (UniProt O75469); test: ATG_PXR_TRANS: Attagene TRANS-FACTORIAL HepG2 Assay for human Pregnane X Receptor (PXR) (AID 2283008; active means hit-call score of the fitted dose curve at least 0.9, where 1 is the maximum)
Method in brief: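 Transactivation by exogenous PXR–GAL4 fusion measured as reporter transcript induction after 24 h compound treatment of transfected human HepG2 cells. Read-out via RT-PCR and capillary electrophoresis of labelled fragments, fitted upward relative to DMSO.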

[15] = ATG_NF_kB_CIS: Attagene CIS-FACTORIAL HepG2 Assay for human Nuclear Factor Kappa B (NF-kB) (AID 2282991); conditions: HepG2 Attagene cis-factorial NF-kB reporter mRNA; actives raise or lower the signal
Method in brief: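 After 24 h compound incubation, transfected HepG2 cells yield total RNA; reporter cDNA is PCR-amplified, end-labelled with 6-FAM, HpaI-digested and analysed on a genetic analyser. Endogenous factor activity, DMSO-referenced bidirectional fit.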

[16] = molecular target: Retinoic acid receptor alpha (Homo sapiens) (UniProt P10276); test: ATG_RARa_TRANS: Attagene TRANS-FACTORIAL HepG2 Assay for human Retinoic Acid Receptor alpha (RARa) (AID 2283005; active means hit-call score of the fitted dose curve at least 0.9, where 1 is the maximum)
Method in brief: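 HepG2 cells transiently transfected with multiple reporter units expressing chimeric RARα-GAL4 fusion, with GAL4-UAS-driven reporters. After 24 h compound exposure, reporter mRNA induction quantified by RT-PCR and capillary electrophoresis with fluorescent labeling; gain-of-signal fitted relative to DMSO control.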

[17] = molecular target: human Retinoic Acid Receptor beta (RARb), RARB (gene 5915) (UniProt P10826); test: ATG_RARb_TRANS: Attagene TRANS-FACTORIAL HepG2 Assay for human Retinoic Acid Receptor beta (AID 2283004; active means hit-call score of the fitted dose curve at least 0.9, where 1 is the maximum)
Method in brief: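 Induction of reporter mRNA from a chimeric RARb-Gal4 construct was measured by RT-PCR, FAM labelling, HpaI digestion and capillary electrophoresis. Measurements followed 24 h compound treatment of transiently transfected human HepG2 liver cells, with DMSO as baseline.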

[18] = molecular target: human RAR-related Orphan Receptor beta (RORb), RORB (gene 6096) (UniProt Q92753); test: ATG_RORb_TRANS: Attagene TRANS-FACTORIAL HepG2 Assay for human RAR-related Orphan Receptor beta (RORb) (AID 2283010; active means hit-call score of the fitted dose curve at least 0.9, where 1 is the maximum)
Method in brief: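 Multiplexed transcription-factor reporter assay: HepG2 cells transiently carrying NR-Gal4/GAL4-UAS constructs, 24 h treatment, mRNA quantified by RT-PCR plus capillary electrophoresis fluorescence; activity scored as induction over DMSO.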

[19] = molecular target: human Retinoic Acid Receptor gamma (RARg), RARG (gene 5916) (UniProt P13631); test: ATG_RARg_TRANS: Attagene TRANS-FACTORIAL HepG2 Assay for human Retinoic Acid Receptor gamma (RARg) (AID 2283009; active means hit-call score of the fitted dose curve at least 0.9, where 1 is the maximum)
Method in brief: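 Gain-of-signal relative to DMSO is reported from fluorescent capillary electrophoresis of RT-PCR reporter products. These came from HepG2 cells expressing transfected RARg-GAL4 chimeras with UAS reporters, harvested 24 h after dosing.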

Measured: AC50

Sequence of Nuclear receptor subfamily 1 group I member 2 (Homo sapiens) (O75469 whole entry, looked up, the tested form may be a part): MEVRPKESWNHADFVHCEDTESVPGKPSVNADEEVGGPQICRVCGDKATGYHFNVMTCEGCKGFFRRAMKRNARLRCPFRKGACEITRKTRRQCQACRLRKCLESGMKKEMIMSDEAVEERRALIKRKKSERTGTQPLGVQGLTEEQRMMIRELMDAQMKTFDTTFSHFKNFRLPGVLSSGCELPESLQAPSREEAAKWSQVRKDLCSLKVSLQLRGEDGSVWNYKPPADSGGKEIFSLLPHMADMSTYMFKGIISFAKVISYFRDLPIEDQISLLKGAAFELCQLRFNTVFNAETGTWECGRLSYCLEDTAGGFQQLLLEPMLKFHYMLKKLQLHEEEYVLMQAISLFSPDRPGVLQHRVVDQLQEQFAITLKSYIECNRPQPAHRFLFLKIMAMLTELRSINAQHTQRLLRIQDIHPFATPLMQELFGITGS
Sequence of Peroxisome proliferator-activated receptor gamma (Homo sapiens) (P37231 whole entry, looked up, the tested form may be a part): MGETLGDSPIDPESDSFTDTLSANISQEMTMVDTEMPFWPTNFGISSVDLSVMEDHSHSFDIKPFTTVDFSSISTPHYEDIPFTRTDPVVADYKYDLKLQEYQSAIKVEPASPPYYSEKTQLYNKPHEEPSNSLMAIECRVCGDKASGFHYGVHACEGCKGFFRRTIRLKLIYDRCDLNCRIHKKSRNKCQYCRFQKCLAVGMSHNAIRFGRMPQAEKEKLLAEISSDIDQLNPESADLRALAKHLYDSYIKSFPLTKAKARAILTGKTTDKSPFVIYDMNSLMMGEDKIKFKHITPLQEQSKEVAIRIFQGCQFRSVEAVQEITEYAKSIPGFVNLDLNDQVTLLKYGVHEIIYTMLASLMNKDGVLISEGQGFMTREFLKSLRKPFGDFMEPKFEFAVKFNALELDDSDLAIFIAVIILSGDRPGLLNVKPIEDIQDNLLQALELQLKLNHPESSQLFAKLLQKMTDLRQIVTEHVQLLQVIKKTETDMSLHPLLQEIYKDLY
Sequence of Cellular tumor antigen p53 (Homo sapiens) (P04637 whole entry, looked up): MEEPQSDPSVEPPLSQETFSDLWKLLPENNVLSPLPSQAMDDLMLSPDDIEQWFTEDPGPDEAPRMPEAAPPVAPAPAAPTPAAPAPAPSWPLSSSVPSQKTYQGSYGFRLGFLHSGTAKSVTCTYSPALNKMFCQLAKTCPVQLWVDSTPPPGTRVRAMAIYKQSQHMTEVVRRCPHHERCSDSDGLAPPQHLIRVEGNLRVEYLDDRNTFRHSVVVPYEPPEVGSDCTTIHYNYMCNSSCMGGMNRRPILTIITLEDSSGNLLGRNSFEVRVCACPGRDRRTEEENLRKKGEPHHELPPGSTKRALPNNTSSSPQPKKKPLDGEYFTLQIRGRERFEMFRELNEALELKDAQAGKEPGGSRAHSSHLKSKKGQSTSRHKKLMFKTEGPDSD
Sequence of human Peroxisome Proliferator-activated Receptor alpha (PPARa), PPARA (gene 5465) (Q07869 whole entry, looked up, the tested form may be a part): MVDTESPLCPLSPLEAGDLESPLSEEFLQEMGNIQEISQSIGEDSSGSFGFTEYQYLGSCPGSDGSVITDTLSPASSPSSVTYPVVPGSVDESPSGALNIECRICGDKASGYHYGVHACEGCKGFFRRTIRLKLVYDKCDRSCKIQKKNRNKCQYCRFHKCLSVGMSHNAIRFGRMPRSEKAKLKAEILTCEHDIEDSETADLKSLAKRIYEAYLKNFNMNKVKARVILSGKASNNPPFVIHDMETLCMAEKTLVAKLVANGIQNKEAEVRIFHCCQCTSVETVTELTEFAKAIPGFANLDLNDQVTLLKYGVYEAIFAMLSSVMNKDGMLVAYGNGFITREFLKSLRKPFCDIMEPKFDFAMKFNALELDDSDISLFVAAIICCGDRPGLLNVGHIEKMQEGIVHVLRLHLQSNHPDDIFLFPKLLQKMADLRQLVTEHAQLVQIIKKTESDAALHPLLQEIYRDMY
Sequence of human Peroxisome Proliferator-activated Receptor delta (PPARd), PPARD (gene 5467) (Q03181 whole entry, looked up, the tested form may be a part): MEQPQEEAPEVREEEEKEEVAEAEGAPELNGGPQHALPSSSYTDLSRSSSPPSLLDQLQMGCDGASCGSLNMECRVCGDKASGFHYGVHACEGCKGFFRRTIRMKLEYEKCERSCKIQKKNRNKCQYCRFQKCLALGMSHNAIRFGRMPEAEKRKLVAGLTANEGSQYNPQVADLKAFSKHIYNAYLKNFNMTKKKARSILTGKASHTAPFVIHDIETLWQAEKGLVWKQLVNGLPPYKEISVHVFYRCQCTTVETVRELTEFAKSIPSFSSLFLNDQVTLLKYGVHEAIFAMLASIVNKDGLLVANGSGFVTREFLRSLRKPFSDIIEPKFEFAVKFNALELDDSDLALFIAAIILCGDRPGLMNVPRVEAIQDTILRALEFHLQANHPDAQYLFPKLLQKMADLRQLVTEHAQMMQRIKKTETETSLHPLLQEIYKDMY
Sequence of Myc proto-oncogene protein (Homo sapiens) (P01106 whole entry, looked up): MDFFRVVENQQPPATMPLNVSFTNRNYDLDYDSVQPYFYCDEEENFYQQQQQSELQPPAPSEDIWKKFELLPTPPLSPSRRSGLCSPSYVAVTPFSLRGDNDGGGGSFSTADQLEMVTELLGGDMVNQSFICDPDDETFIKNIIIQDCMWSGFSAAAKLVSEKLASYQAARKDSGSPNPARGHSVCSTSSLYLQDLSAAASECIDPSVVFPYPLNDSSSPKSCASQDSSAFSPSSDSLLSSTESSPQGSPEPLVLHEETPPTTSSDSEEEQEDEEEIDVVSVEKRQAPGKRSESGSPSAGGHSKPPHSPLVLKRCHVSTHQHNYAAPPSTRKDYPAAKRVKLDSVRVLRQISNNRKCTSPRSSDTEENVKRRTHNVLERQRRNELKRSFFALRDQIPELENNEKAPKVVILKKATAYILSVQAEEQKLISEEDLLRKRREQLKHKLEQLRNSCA
Sequence of human Retinoic Acid Receptor beta (RARb), RARB (gene 5915) (P10826 whole entry, looked up, the tested form may be a part): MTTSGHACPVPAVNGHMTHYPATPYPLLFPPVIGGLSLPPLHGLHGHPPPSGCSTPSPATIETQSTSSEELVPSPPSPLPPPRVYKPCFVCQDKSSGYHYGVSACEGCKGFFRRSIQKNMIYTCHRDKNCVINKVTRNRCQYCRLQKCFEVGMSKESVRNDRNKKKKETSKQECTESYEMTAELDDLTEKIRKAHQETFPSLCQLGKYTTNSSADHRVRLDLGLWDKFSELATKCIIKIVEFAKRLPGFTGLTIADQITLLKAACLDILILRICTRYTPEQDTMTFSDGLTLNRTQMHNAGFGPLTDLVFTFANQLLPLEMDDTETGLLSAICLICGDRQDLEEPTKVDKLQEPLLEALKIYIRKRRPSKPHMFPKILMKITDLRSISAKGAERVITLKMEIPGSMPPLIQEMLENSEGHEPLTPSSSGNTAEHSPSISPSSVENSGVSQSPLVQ
Sequence of human RAR-related Orphan Receptor beta (RORb), RORB (gene 6096) (Q92753 whole entry, looked up, the tested form may be a part): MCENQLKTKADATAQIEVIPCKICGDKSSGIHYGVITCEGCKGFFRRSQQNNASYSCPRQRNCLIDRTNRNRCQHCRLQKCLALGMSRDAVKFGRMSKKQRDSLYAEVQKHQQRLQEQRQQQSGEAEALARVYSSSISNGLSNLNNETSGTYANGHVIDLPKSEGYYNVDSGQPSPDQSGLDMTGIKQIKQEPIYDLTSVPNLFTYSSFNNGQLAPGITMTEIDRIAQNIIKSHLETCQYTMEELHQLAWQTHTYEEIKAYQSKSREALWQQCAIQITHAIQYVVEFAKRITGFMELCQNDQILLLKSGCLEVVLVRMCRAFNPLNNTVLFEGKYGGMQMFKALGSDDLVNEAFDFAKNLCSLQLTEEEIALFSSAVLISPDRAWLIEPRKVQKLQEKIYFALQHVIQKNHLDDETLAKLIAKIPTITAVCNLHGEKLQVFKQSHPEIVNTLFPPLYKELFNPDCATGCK
Sequence of Retinoic acid receptor alpha (Homo sapiens) (P10276 whole entry, looked up, the tested form may be a part): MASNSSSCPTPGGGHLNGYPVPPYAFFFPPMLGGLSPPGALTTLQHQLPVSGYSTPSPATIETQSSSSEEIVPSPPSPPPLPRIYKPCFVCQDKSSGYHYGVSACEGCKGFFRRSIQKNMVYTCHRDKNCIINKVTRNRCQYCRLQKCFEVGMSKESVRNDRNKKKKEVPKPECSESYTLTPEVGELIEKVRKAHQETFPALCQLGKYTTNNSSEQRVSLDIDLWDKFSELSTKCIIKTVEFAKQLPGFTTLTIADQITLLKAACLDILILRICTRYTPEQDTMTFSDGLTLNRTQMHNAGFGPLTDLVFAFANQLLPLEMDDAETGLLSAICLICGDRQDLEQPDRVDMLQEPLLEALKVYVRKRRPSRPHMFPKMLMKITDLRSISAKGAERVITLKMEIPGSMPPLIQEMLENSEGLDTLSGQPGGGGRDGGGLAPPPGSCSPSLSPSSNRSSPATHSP
Sequence of human Retinoic Acid Receptor gamma (RARg), RARG (gene 5916) (P13631 whole entry, looked up, the tested form may be a part): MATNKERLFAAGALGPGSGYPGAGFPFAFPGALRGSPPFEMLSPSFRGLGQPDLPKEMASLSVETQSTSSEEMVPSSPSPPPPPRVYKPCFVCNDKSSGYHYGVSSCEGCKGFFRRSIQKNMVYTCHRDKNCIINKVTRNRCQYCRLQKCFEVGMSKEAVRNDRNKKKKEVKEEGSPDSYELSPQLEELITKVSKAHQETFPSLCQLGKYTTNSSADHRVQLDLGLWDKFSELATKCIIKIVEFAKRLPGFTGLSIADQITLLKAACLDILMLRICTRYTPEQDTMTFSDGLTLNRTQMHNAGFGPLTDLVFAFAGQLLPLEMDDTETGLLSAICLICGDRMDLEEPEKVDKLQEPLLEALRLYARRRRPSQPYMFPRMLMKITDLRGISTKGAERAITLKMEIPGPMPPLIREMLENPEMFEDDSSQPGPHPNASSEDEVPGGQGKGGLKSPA

Cc1cc(C)nc(NS(=O)(=O)c2ccc(N)cc2)n1
inactive: [1] | [2] | [3] | [4] | [5] | [6] | [7] | [8]

CC=Cc1ccc(OCC)c(O)c1
active: [8] 31.8 µM | [14] 53.6 µM
inactive: [1] | [2] | [3] | [4] | [5] | [9] | [10] | [11] | [12] | [6] | [13]

CC(C)(C)OC(=O)c1ccc(O)cc1
inactive: [1] | [2] | [15] | [7] | [14]
active: [3] 35 µM | [4] 100 µM | [8] 39.4 µM

OCc1ccc(Cl)cc1Cl
inactive: [1] | [2] | [3] | [4] | [5] | [6] | [7] | [16] | [14]

CCCOCCO
inactive: [1] | [2] | [3] | [4] | [5] | [6] | [17] | [8] | [14] | [18]

CCCCOC(=O)CCCCCCCC(=O)OCCCC
inactive: [1] | [2] | [3] | [4] | [5] | [9] | [10] | [11] | [12] | [6] | [13]

C=Cc1ccc(C(C)(C)C)cc1
inactive: [1] | [2] | [15] | [3] | [4] | [7] | [14]

CC/C=C\CCOC(=O)CC
inactive: [1] | [2] | [3] | [4] | [5] | [6] | [14]

Nc1ccc(N)c2c1C(=O)c1ccccc1C2=O
active: [3] 5.63 µM | [4] 3.47 µM | [8] 11.3 µM
inactive: [1] | [2] | [5] | [6] | [7] | [17] | [14] | [19] | [18]
